Where “and” joins values, the source holds several entries; their conditions need not be identical. Equal entries are not always repeated. Among all 5,500 compounds or so, about 2,000 (36%) were called active. Inconclusive results (about 18%) are left out. No stated cut-off is given here; in the data, active means normalized growth mostly below about 0.91 (no sharp cut-off); inconclusive means no clear call, values can overlap the other calls; inactive means mostly above about 0.92. The list shows a part of the results.
Experiment: chemical genetic growth profiling, strain panel (AID 1159580);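 further: tested at 20 µM; growth read once vehicle control cultures reached saturation at 30 °C; 1 = growth at the plate median or of vehicle wells; lower values mean less growth of the strain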
Settings: growth OD

Measured: normalized growth

COCCc1ccc(OCC(O)CNC(C)C)cc1 (stereo unspecified)
inactive: S. cerevisiae deletion strains, locus YJR075W, strain HOC1, active compounds read low 1.01 | S. cerevisiae deletion strains, locus YKL009W, strain mrt4, active compounds read low 1 | S. cerevisiae deletion strains, locus YKL068W, active compounds read low 1.01 | S. cerevisiae deletion strains, locus YKL085W, strain MDH1 (second series), active compounds read low 0.998 | S. cerevisiae deletion strains, locus YKL085W, strain MDH1, active compounds read low 0.998 | S. cerevisiae deletion strains, locus YKL160W, strain elf1, active compounds read low 0.98 | S. cerevisiae deletion strains, locus YKL190W, strain CNB1, active compounds read low 1.01 | S. cerevisiae deletion strains, locus YKR001C, strain vps1, active compounds read low 0.999 | S. cerevisiae deletion strains, locus YKR026C, strain gcn3, active compounds read low 1 | S. cerevisiae deletion strains, locus YKR091W, strain srl3, active compounds read low 0.988 | S. cerevisiae deletion strains, locus YLL001W, strain dnm1, active compounds read low 0.935 | S. cerevisiae deletion strains, locus YLL026W, active compounds read low 0.99 | S. cerevisiae deletion strains, locus YLL041C, strain sdh2, active compounds read low 1 | S. cerevisiae deletion strains, locus YLR027C, strain aat2, active compounds read low 1.02 | S. cerevisiae deletion strains, locus YLR039C, strain RIC1, active compounds read low 0.989 | S. cerevisiae deletion strains, locus YLR058C, strain SHM2, active compounds read low 1.01 | S. cerevisiae deletion strains, locus YLR102C, strain apc9, active compounds read low 1.01 | S. cerevisiae deletion strains, locus YLR113W, strain HOG1, active compounds read low 1.03 | S. cerevisiae deletion strains, locus YLR221C, strain rsa3, active compounds read low 0.955 | S. cerevisiae deletion strains, locus YLR258W, strain gsy2, active compounds read low 1.01 | S. cerevisiae deletion strains, locus YLR262C, strain YPT6 (second series), active compounds read low 1 | S. cerevisiae deletion strains, locus YLR262C, strain YPT6, active compounds read low 1 | S. cerevisiae deletion strains, locus YLR268W, strain sec22, active compounds read low 1.08 | S. cerevisiae deletion strains, locus YLR320W, strain mms22, active compounds read low 0.977 | S. cerevisiae deletion strains, locus YLR330W, strain CHS5, active compounds read low 1.01 | S. cerevisiae deletion strains, locus YLR342W, strain FKS1 (second series), active compounds read low 1.01 | S. cerevisiae deletion strains, locus YLR342W, strain FKS1, active compounds read low 0.993 | S. cerevisiae deletion strains, locus YLR357W, strain rsc2, active compounds read low 0.973 | S. cerevisiae deletion strains, locus YLR370C, strain arc18, active compounds read low 0.99 | S. cerevisiae deletion strains, locus YLR371W, strain rom2, active compounds read low 1.01 | S. cerevisiae deletion strains, locus YLR384C, strain iki3, active compounds read low 0.991 | S. cerevisiae deletion strains, locus YLR418C, strain cdc73, active compounds read low 0.986 | S. cerevisiae deletion strains, locus YML016C, strain PPZ1, active compounds read low 1.01 | S. cerevisiae deletion strains, locus YML032C, strain rad52, active compounds read low 1.03 | S. cerevisiae deletion strains, locus YML120C, strain ndi1, active compounds read low 0.942 | S. cerevisiae deletion strains, locus YML124C, strain tub3, active compounds read low 1.01 | S. cerevisiae deletion strains, locus YMR058W, strain fet3, active compounds read low 0.989 | S. cerevisiae deletion strains, locus YMR078C, strain ctf18, active compounds read low 1.01 | S. cerevisiae deletion strains, locus YMR125W, strain sto1, active compounds read low 0.97 | S. cerevisiae deletion strains, locus YMR129W, active compounds read low 0.996 | S. cerevisiae deletion strains, locus YMR205C, strain PFK2, active compounds read low 0.962 | S. cerevisiae deletion strains, locus YMR223W, strain ubp8, active compounds read low 0.995 | S. cerevisiae deletion strains, locus YMR231W, strain pep5, active compounds read low 0.997 | S. cerevisiae deletion strains, locus YMR263W, strain SAP30, active compounds read low 1.02 | S. cerevisiae deletion strains, locus YMR307W, strain GAS1, active compounds read low 1.02 | S. cerevisiae deletion strains, locus YNL067W, strain RPL9B, active compounds read low 1.02 | S. cerevisiae deletion strains, locus YNL071W, strain lat1, active compounds read low 0.989 | S. cerevisiae deletion strains, locus YNL128W, strain TEP1, active compounds read low 1.01 | S. cerevisiae deletion strains, locus YNL153C, strain GIM3, active compounds read low 1.02 | S. cerevisiae deletion strains, locus YNL175C, strain NOP13, active compounds read low 1.01 | S. cerevisiae deletion strains, locus YNL183C, strain NPR1, active compounds read low 1 | S. cerevisiae deletion strains, locus YNL197C, strain WHI3, active compounds read low 0.984 | S. cerevisiae deletion strains, locus YNL209W, strain ssb2, active compounds read low 0.987 | S. cerevisiae deletion strains, locus YNL224C, strain SQS1, active compounds read low 0.988 | S. cerevisiae deletion strains, locus YNL233W, strain BNI4, active compounds read low 1.01 | S. cerevisiae deletion strains, locus YNL248C, strain rpa49, active compounds read low 0.992 | S. cerevisiae deletion strains, locus YNL250W, strain rad50, active compounds read low 1.01 | S. cerevisiae deletion strains, locus YNL271C, strain bni1, active compounds read low 1.01 | S. cerevisiae deletion strains, locus YNL298W, strain CLA4, active compounds read low 1.02 | S. cerevisiae deletion strains, locus YNL307C, strain MCK1, active compounds read low 1.02 | S. cerevisiae deletion strains, locus YNL322C, strain KRE1 (second series), active compounds read low 0.98 | S. cerevisiae deletion strains, locus YNL322C, strain KRE1, active compounds read low 1 and 0.99 | S. cerevisiae deletion strains, locus YNR049C, strain mso1, active compounds read low 0.978 | S. cerevisiae deletion strains, locus YNR052C, strain pop2, active compounds read low 1.01 | S. cerevisiae deletion strains, locus YOL006C, strain TOP1, active compounds read low 1.07 | S. cerevisiae deletion strains, locus YOL012C, strain htz1 0.79 | S. cerevisiae deletion strains, locus YOL147C, strain pex11, active compounds read low 1.01 | S. cerevisiae deletion strains, locus YOR001W, strain rrp6, active compounds read low 1.03 | S. cerevisiae deletion strains, locus YOR061W, strain CKA2, active compounds read low 1.01 | S. cerevisiae deletion strains, locus YOR069W, strain VPS5, active compounds read low 1.01 | S. cerevisiae deletion strains, locus YOR070C, strain gyp1, active compounds read low 0.995 | S. cerevisiae deletion strains, locus YOR080W, strain dia2, active compounds read low 0.985 | S. cerevisiae deletion strains, locus YOR083W, strain WHI5 (second series), active compounds read low 0.999 | S. cerevisiae deletion strains, locus YOR083W, strain WHI5, active compounds read low 0.981 | S. cerevisiae deletion strains, locus YOR106W, strain vam3, active compounds read low 0.957 | S. cerevisiae deletion strains, locus YOR136W, strain idh2, active compounds read low 1.01 | S. cerevisiae deletion strains, locus YOR144C, strain elg1, active compounds read low 1.01 | S. cerevisiae deletion strains, locus YOR184W, strain ser1, active compounds read low 1.02 | S. cerevisiae deletion strains, locus YOR231W, strain MKK1, active compounds read low 1.03 | S. cerevisiae deletion strains, locus YOR265W, strain rbl2, active compounds read low 0.995 | S. cerevisiae deletion strains, locus YOR270C, strain vph1, active compounds read low 0.975 | S. cerevisiae deletion strains, locus YOR290C, strain snf2, active compounds read low 0.91 | S. cerevisiae deletion strains, locus YOR316C, strain cot1, active compounds read low 1.01 | S. cerevisiae deletion strains, locus YPL051W, strain arl3, active compounds read low 1 | S. cerevisiae deletion strains, locus YPL055C, strain LGE1, active compounds read low 0.989 and 1.01 | S. cerevisiae deletion strains, locus YPL078C, strain atp4, active compounds read low 0.978 | S. cerevisiae deletion strains, locus YPL106C, strain sse1, active compounds read low 0.971 | S. cerevisiae deletion strains, locus YPL240C, strain hsp82, active compounds read low 0.992 | S. cerevisiae deletion strains, locus YPL241C, strain CIN2, active compounds read low 1 and 0.974 | S. cerevisiae deletion strains, locus YPL256C, strain CLN2, active compounds read low 1.1 | S. cerevisiae deletion strains, locus YPR119W, strain clb2, active compounds read low 1.02 | S. cerevisiae deletion strains, locus YPR141C, strain kar3, active compounds read low 1.02 | S. cerevisiae deletion strains, locus YPR163C, strain tif3, active compounds read low 1.02 | S. cerevisiae deletion strains, locus YPR167C, strain met16, active compounds read low 1.01 | S. cerevisiae deletion strains, strain wtn01, active compounds read low 1.05 | S. cerevisiae strains, strain wild type, active compounds read low 1.01

Source: PubChem BioAssay AID1159580 (chemical genetic matrix, 2015)
